Source: PubChem
A selection: hits, their analogues and other compounds. The true share with any hit is near 15%.
Sm TGR inh = inhibitors of Schistosoma mansoni thioredoxin glutathione reductase. 3% of 360,000 active. purified TGR, DTNB reduction, TNB absorbance 405 nm. AID 485364. Potency, µM (doses to about 114 µM), without a hit: at the highest dose activity change, negative = inhibition, hits mostly inhibitors. Q962Y6; further: potency means the concentration at half of the fitted maximal effect; on the % scale 0 is the no-effect control and ±100 the full control effect; nearly all actives have a fitted effect of over 60% in size
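First, TGR (20 nM dispensed) and NADPH were mixed with compound. Second, a 15 min room-temperature incubation followed. Third, further NADPH and then DTNB were added to start the reaction. Finally, TNB absorbance was monitored kinetically.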
SARS PLP yeast = blocks SARS-CoV papain-like protease in a yeast assay. S. cerevisiae expressing SARS-CoV PLpro, growth rescue. 0.19% of 330,000 active. Potency, µM (doses to about 32.9 µM), without a hit: at the highest dose activity, positive = growth rescue, hits mostly activators. AID 485353; calls by dose curve; further: potency means the concentration at half of the fitted maximal effect; 0% is about no effect; nearly all actives have a fitted effect of over 55% in size
Pf growth 96h = P. falciparum growth inhibition at 96 hours. P. falciparum luciferase reporter growth, 96 h. Potency, µM (highest dose often 28.7 µM), inactives show top-dose activity change, negative = inhibition, most hits filed as inhibitors. 6.9% of 320,000 active. AID 504834; further: potency means the concentration at half of the fitted maximal effect; on the % scale 0 is the no-effect control and ±100 the full control effect
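Readout is luminescence from an integrated firefly luciferase in P. falciparum. Red cells, 2% hematocrit and 0.05% parasitemia final, were cultured with compound through two parasite generations (96 hours) at 37 C, 5% CO2.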
Pf growth 48h = P. falciparum growth inhibition at 48 hours (one generation). P. falciparum luciferase growth in erythrocytes, 48 h. AID 504832. Potency, µM (highest dose often 28.7 µM), inactives show at the top dose activity change, negative = inhibition, most hits filed as inhibitors. 5.9% of 310,000 active; further: potency means the concentration at half of the fitted maximal effect; on the % scale 0 is the no-effect control and ±100 the full control effect
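A one-generation exposure of luciferase-tagged malaria parasites in RPMI 1640/Albumax erythrocyte culture, 37 C and 5% CO2. Inhibition is inferred from decreased luminescence after adding detection reagent.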
HCV inh = HCV inhibition; Huh7.5.1 HCVcc-Cre infection, luciferase reporter, 44 h; Potency, µM (doses to about 41.8 µM), inactives show at the highest dose activity change, negative = inhibition, actives largely listed as inhibitors; 3.4% of 340,000 active; further: potency means the concentration at half of the fitted maximal effect; on the % scale 0 is the no-effect control and ±100 the full control effect
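Compounds are dispensed onto cells plated 4 h earlier at 1,000 per well, with HCVcc-Cre virus (about 0.5 moi) added next. Following 44 h of culture, luminescent signal is measured for 15 sec after 15 min with substrate at room temperature.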
HCMV inh = human cytomegalovirus inhibition; HFF cells, HCMV-luciferase reporter, 72 h; hits give low values; activity change, negative = inhibition, % at 57.5 µM; 4.5% of 410,000 active; in the data active means activity change below about -60%; inconclusive means no clear call, values can overlap the other calls; inactive means above about -39%; further: on the % scale 0 is the no-effect control and ±100 the full control effect
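After 16 h attachment at 37C, HFF cells received test compound and HCMV-luciferase (1 PFU/cell); reporter luminescence read 72 h later, data normalized against buffer-only and known inhibitor Salinomycin.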
Numbers without * were called inactive; ? = inconclusive; . = not tested or not shown; [ ] = remark or other dose. Unless noted, the call rests on the fitted dose curve; in most records, active means well fitted curve in the direction sought with a large enough effect; inconclusive means small, poorly fitted or top-dose-only effect, or another doubt; inactive means no such curve, though single readings can be large; an effect the other way counts as inactive or inconclusive.

SMILES	Sm TGR inh	SARS PLP yeast	Pf growth 96h	Pf growth 48h	HCV inh	HCMV inh
COc1ccc(-c2cn3c(n2)sc2cc(C(=O)Nc4ccc(C)c(C)c4)ccc23)cc1	29%	.	.	.	.	.
COc1cc2c(cc1[N+](=O)[O-])-c1ccccc1C2	.	.	.	.	-9%	-75*
CCCCn1c(N)c(N(CCOC)C(=O)C2CCN(S(=O)(=O)c3ccc(C)cc3C)CC2)c(=O)[nH]c1=O	-5%	1%	?	13µM*	-8%	-27
COc1ccc(O)c(O)c1/C=C1\[C@@H](C)CCC2C(C)(C)CCC[C@]12C (stereo not given in full)	.	.	.	.	.	3
NC(=O)c1ccc(-n2nnnc2SCC(=O)Nc2ccccc2F)cc1	6%	0%	13%	24%	-23%	62
C#CCOCCOCCOCCNc1nc(N2CCN(C(=O)CCCCCCCCCCNC(=O)[C@@H]([C@H](C)O)n3cc(C)nn3)CC2)nc(N2CCN(C(=O)CCCCCCCCCCNC(=O)[C@@H]([C@H](C)O)n3cc(C)nn3)CC2)n1	-30%	0%	0.074µM*	0.1µM*	-24%	-74*
Cc1cccc(NC(=O)c2ccccc2OCC(=O)N2CCCC2)c1C	.	0%	68%[1.15 µM]	7%	.	.
Cc1ccc(S(=O)(=O)c2nc(-c3cccc(C)c3)oc2N2CCN(c3ccccc3)CC2)cc1	10%	.	.	.	.	-1
O=C(NC(=S)Nc1ccc(S(=O)(=O)NC2CCCCC2)cc1)c1cccs1	50µM*	?	?	?	?	-37
CCCCCC(C)NC(=O)c1cc(S(=O)(=O)N2CCCCC2)ccc1N1CCOCC1 (stereo not given)	-2%	-8%	?	13µM*	-25%	-25
O=C(CSc1nnc(-c2ccc(O)cc2)n1Cc1ccccc1)NNC(=O)c1ccc(Br)cc1	-12%	-12%	?	4%	-20%	-68*
CCCCN1C(=O)C(=O)c2cc(Cl)ccc21	.	-23%	.	.	38%[8.37 µM]	-39
O=C(Nc1ccccc1)NC1CCN(Cc2c(F)cccc2Cl)CC1	-2%	-2%	-29%	-7%	-22%	-34
CCc1ccc(CNC(=O)C2CCN(C(=O)N3CC(CC)Oc4ccc(C)cc43)CC2)cc1 (stereo not given)	10%	.	.	.	.	88
Cc1cc(=O)n2nc(N3CCC(C(=O)NCc4ccccc4Cl)CC3)sc2n1	0%	0%	12µM*	?	-18%	-21
CCOc1cc(C(c2c(C)[nH]n(-c3ccccc3)c2=O)c2c(C)[nH]n(-c3ccccc3)c2=O)ccc1O	3.2µM*	.	.	.	.	-105*
COCCn1c(=O)[nH]c2cc(C(=O)NCCCN3CCN(c4ccc(F)cc4)CC3)ccc2c1=O	1%	3%	?	8%	10µM*	5
CN(CC(O)Cn1c2ccccc2c2ccccc21)S(C)(=O)=O (stereo not given)	3%[57.1 µM]	-1%	-21%	?	12%	-14
O=C(COc1cccc(Cl)c1)Nc1nc(-c2ccc(S(=O)(=O)N3CCOCC3)cc2)cs1	0%	11%	9.3µM*	8.3µM*	?	?
O=c1oc2cc(OCc3ccc(F)cc3F)ccc2cc1-c1ccc2ccccc2n1	9%	?	?	-12%	1%[0.335 µM]	.
CCOC(=O)[C@]12CCCC=C1N(Cc1ccc(Cl)cc1Cl)C(=O)[C@H](CC(=O)N1CCN(C(=O)C3CC3)CC1)C2	.	.	.	.	.	2
CC(C)c1c(C(=O)N/N=C/c2cccc3ccccc23)nnn1-c1nonc1N	5%	-1%	?	-23%	?	-22
Cc1ccc(C2CC(=O)C=C(Nc3ccc(Cl)cc3)C2)cc1 (stereo not given)	-4%	2%	32%	15µM*	3%	-23
N#C/C(=C\c1cn(CCOc2ccccc2)c2ccccc12)C(=O)NCc1cccs1	6%	-12%	?	32%	?	18
COc1ccc(C(=O)Nc2ccc(OCc3cc(=O)n4ccccc4n3)cc2)cc1	7%	.	.	.	.	11
SMILES	Sm TGR inh	SARS PLP yeast	Pf growth 96h	Pf growth 48h	HCV inh	HCMV inh
CC(C)c1nc2cc(C(=O)N3CCN(c4cnccn4)CC3)ccc2o1	-7%	-8%	12µM*	6%	-8%	-36
CCc1nc2ccc(C(=O)N(C)Cc3ccco3)cn2c1N(CC)C(=O)NCCc1ccccc1	.	.	.	.	.	-6
COc1cc(OC)cc(-c2nn[nH]n2)c1	-13%	8%	-28%	9%	10%	31
CCCCNc1nc2ccccc2n1CC(=O)N1CCc2ccccc2C1	-8%	3%	3.7µM*	12µM*	2%	-6
COc1ccc(Nc2nccc3[nH]c(-c4cccc(OC(F)(F)F)c4)nc23)cc1OC	.	.	.	.	.	-9
O=C(COC(=O)CCc1c[nH]c(=O)[nH]1)Nc1ccccc1	40µM*	3%	-4%	?	-4%	20
COc1ccc(NC(=O)N2CCC(c3nc(-c4cccs4)no3)CC2)cc1	-4%	-19%	0.52µM*	11%	?	-29
CN(c1ccccc1C(=O)NCc1ccco1)S(C)(=O)=O	40µM*	0%	.	4%	-3%	9
CCc1ccc(NC(=O)CSc2nc3ccccc3nc2N2CCCC2)cc1	-3%	?	2.6µM*	-10%	-9%	-11
Cc1ccc(OCC(=O)NNC(=O)c2cc3ccccc3o2)cc1C	5%	5%	12µM*	29%	-4%	37
CC[C@@H](C)C(C(=O)N1CCN(C(=O)OC(C)(C)C)CC1)n1cc(-c2cn([C@@H](C)C(=O)N3CCN(C(=O)OC(C)(C)C)CC3)nn2)nn1 (stereo not given in full)	-20%	-1%	?	?	?	-8
O=C(CCC(=O)Nc1nnc(C2CCCCC2)s1)NCc1ccccc1	4%	0%	0%	-5%	22%	13
CN(C)c1cc[n+](CC(=O)Nc2ccc(Cl)cc2)cc1	7%	3%	?	0.083µM*	-20%	-89*
CC/C(=N\OC(=O)c1ccc(OC(C)C)cc1)c1ccc(C)cc1	2%	-16%	15µM*	.	-12%	12
NC(=S)Nn1c(CCC(=O)O)ccc1-c1ccccc1	2%	11%	?	13%	-17%	-26
COc1ccccc1C(=O)Nc1ccc(C(=O)OCc2cc(=O)n3nc(C4CC4)sc3n2)cc1	1%	.	.	.	.	-19
COc1cccc(C(=O)NCC2CCCN(C(=O)Cc3cccc(C)c3)C2)c1OC (stereo not given)	.	.	.	.	.	6
COc1ccccc1C(=O)Nc1ccc(S(=O)(=O)NC2=NCCCCC2)cc1	-1%	0%	?	-26%	-25%	-60*
